Measurements: PubChem BioAssay (Tox21)
Inconclusive results are not listed. Calls of active or inactive are those of the source. Unless noted, calls come from the whole dose curve.

Columns and labels:
[1] = Nuclear factor erythroid 2-related factor 2/antioxidant responsive element (Nrf2/ARE) small molecule agonists: qHTS cell viability counter screen in human keratinocytes (AID 1919968; active = well fitted curve in the direction sought with a large enough effect in the repeat runs; an effect the other way counts as inactive or inconclusive; note: nearly all actives have a fitted effect of over 55% in size)
Summary of the method: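 Cytotoxicity was multiplexed with the Nrf2/ARE luciferase assay in the same wells. Stably transfected HaCaT keratinocytes were treated with test compounds for 23 h at 37 C. Cell viability was then measured by CellTiter-Fluor fluorescence.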

[2] = Nuclear factor erythroid 2-related factor 2/antioxidant responsive element (Nrf2/ARE) small molecule agonists: luciferase reporter gene qHTS assay in human keratinocytes (AID 1919969); note: nearly all actives have a fitted effect of over 35% in size
[3] = biological target: Gonadotropin-releasing hormone receptor (Homo sapiens) (UniProt P30968); experiment: Human gonadotropin-releasing hormone receptor (GnRHR) small molecule agonists, calcium flux assay in GnRHR-HEK293 cells (AID 1920063); note: nearly all actives have a fitted effect of over 35% in size
Chain of Gonadotropin-releasing hormone receptor (Homo sapiens) (P30968 whole entry, looked up): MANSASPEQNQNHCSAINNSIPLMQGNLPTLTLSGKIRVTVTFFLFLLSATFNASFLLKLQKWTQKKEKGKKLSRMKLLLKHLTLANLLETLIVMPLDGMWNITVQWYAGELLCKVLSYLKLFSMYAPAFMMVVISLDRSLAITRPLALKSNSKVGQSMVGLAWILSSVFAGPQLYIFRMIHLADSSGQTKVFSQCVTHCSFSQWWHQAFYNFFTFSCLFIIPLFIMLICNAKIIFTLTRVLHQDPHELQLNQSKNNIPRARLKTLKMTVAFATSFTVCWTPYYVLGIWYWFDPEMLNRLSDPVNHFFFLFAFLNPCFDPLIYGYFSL
Summary of the method: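 Agonist activity was measured as intracellular calcium flux in HEK293 cells engineered to stably express human GnRHR. After dye loading for 1 hour at 37 C, compounds in DMSO were added and fluorescence was followed for 3 minutes.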

[4] = biological target: KiSS-1 receptor (Homo sapiens) (UniProt Q969F8); experiment: Human kisspeptin (KISS1R) small molecule agonists, calcium flux assay in KISS1R-HEK293 cells (AID 1920064; active = well fitted curve in the direction sought with a large enough effect in the repeat runs; an effect the other way counts as inactive or inconclusive)
Chain of KiSS-1 receptor (Homo sapiens) (Q969F8 whole entry, looked up): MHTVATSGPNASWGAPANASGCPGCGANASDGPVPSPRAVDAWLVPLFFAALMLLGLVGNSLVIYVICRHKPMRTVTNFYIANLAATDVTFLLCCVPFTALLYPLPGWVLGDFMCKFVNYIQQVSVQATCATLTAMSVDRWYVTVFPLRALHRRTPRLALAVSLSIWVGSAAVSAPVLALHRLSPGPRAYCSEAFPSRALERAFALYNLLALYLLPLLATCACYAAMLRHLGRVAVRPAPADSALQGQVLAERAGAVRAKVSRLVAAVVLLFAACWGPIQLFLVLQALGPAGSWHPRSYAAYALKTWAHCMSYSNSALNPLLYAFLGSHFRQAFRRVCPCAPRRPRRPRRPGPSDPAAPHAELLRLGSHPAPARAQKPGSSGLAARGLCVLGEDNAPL
Summary of the method: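 Agonist activity is monitored as intracellular calcium rise in engineered HEK293 cells carrying human KISS1R. Cells are dye-loaded for 1 h at 37 C before compound addition, and fluorescence is recorded for 3 min.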

[5] = G protein-coupled receptor (GPCR) small molecule agonists, calcium flux assay: HEK293 wild type cell line counter screen (AID 1920065)
Summary of the method: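 Seed cells, incubate 18 h (37 C, 5% CO2); add calcium dye, 1 h at 37 C; pin-transfer compounds, ATP control or DMSO; read fluorescence 480/540 nm each second for 3 min.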

[6] = p53 small molecule agonists, cell-based qHTS assay with human liver microsomes (AID 1963577)
Summary of the method: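 Cells carrying a p53-responsive bla reporter were rested 5 h (37 C, 5% CO2) before compound transfer. Human liver microsomes plus NADPH, 0.5 mg/mL final apiece, supplied metabolism during the 16 h 37 C exposure.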

[7] = p53 small molecule agonists, cell-based qHTS assay with rat liver microsomes (AID 1963578)
Summary of the method: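 Fluorescence from a beta-lactamase reporter under a p53 response element was measured after cells had been incubated 16 h at 37 C with test compound and rat liver microsomes plus NADPH (0.5 mg/mL final each).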

[8] = p53 small molecule agonists, cell-based qHTS assay with human liver microsomes: qHTS cell viability counter screen (AID 1963579); note: nearly all actives have a fitted effect of over 45% in size
Summary of the method: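 Seed p53RE-bla cells at 4,000 per well; incubate 5 h at 37 C; add compound, human liver microsomes and NADPH; incubate 16 h at 37 C; add CellTiter-Glo; after 30 min at room temperature, read luminescence.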

[9] = p53 small molecule agonists, cell-based qHTS assay with rat liver microsomes: qHTS cell viability counter screen (AID 1963580); note: nearly all actives have a fitted effect of over 45% in size
Summary of the method: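 Cytotoxicity counter screen: intracellular ATP read by CellTiter-Glo luminescence in the p53 reporter wells. HCT-116 p53RE-bla cells were treated for 16 h at 37 C alongside rat liver microsomes and NADPH, each 0.5 mg/mL final.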

[10] = p53 small molecule agonists, cell-based qHTS assay: qHTS cell viability counter screen (AID 1963581); note: nearly all actives have a fitted effect of over 45% in size
Summary of the method: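 Viability was counter-screened in parallel with the p53 agonist reporter by measuring intracellular ATP luminescence in the same HCT-116 p53RE-bla wells after 16 h compound treatment at 37 C.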

[11] = p53 small molecule agonists, cell-based qHTS assay (AID 1963582; active = well fitted activation curve with a large enough effect in the signal ratio in the repeat runs, not every such curve was filed as active; the % refers to the signal ratio)
Summary of the method: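 Cells carrying a p53-responsive bla reporter are treated with test compounds for 16 h at 37 C; beta-lactamase activity is then detected with LiveBLAzer B/G FRET substrate after 2 h at room temperature.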

[12] = biological target: 5-hydroxytryptamine receptor 2A (Homo sapiens) (UniProt P28223); experiment: 5-hydroxytryptamine receptor 2A (HTR2A) small molecule antagonists, cell-based qHTS assay (AID 1963586); note: nearly all actives have a fitted effect of over 45% in size
Chain of 5-hydroxytryptamine receptor 2A (Homo sapiens) (P28223 whole entry, looked up): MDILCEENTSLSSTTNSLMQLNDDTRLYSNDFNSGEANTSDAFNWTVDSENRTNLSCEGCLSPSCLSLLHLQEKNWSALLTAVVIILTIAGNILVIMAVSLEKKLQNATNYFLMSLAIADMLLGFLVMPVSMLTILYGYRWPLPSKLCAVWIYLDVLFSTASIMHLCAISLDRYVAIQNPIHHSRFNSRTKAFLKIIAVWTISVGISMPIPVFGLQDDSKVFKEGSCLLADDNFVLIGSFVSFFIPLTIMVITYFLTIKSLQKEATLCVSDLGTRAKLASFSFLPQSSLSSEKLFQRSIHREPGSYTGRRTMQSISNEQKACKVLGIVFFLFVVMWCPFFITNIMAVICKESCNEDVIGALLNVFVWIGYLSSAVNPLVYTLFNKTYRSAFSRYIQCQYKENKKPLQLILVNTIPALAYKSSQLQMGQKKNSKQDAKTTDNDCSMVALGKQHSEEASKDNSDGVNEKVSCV
Summary of the method: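 CHO cells stably expressing human HTR2A were plated for 18 h at 37 C, then loaded with calcium dye for 1 h. Compounds were preincubated 5 min at room temperature before DOI (4 nM solution) was added. Kinetic fluorescence was read for 3 min.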

[13] = biological target: 5-hydroxytryptamine receptor 2A (Homo sapiens) (UniProt P28223); experiment: 5-hydroxytryptamine receptor 2A (HTR2A) small molecule agonists, cell-based qHTS assay (AID 1963587); note: nearly all actives have a fitted effect of over 30% in size
Summary of the method: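 Kinetic calcium-flux fluorescence (2 min, 1 sec intervals) after compound addition in agonist mode. HTR2A-CHO cells were cultured 18 h, then dye-loaded 1 h at 37 C.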

[14] = biological target: Muscarinic acetylcholine receptor M1 (Homo sapiens) (UniProt P11229); experiment: Cholinergic receptor muscarinic 1 (CHRM1) small molecule antagonists, cell-based qHTS assay (AID 1963588); note: nearly all actives have a fitted effect of over 40% in size
Chain of Muscarinic acetylcholine receptor M1 (Homo sapiens) (P11229 whole entry, looked up): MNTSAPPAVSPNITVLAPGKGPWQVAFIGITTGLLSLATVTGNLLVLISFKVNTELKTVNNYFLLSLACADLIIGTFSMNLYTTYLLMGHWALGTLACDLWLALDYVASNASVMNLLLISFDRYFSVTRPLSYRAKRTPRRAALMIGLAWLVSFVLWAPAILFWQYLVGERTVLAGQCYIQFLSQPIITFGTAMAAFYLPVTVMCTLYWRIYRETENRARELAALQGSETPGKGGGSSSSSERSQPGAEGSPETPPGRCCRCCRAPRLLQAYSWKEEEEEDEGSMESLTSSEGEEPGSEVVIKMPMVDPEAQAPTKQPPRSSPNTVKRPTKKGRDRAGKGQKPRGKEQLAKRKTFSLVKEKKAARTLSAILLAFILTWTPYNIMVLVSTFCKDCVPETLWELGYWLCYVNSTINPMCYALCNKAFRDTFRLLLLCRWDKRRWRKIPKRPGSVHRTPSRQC
Summary of the method: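 Compounds were tested at 15 concentrations in three independent runs. Dye-loaded CHRM1-CHO cells were exposed 5 min at room temperature before stimulation by acetylcholine added at 50nM. Intracellular calcium was read kinetically on FDSS for 3 min.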

[15] = biological target: Muscarinic acetylcholine receptor M1 (Homo sapiens) (UniProt P11229); experiment: Cholinergic receptor muscarinic 1 (CHRM1) small molecule agonists, cell-based qHTS assay (AID 1963589); note: nearly all actives have a fitted effect of over 35% in size
Summary of the method: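 Cells were plated and incubated 18 h at 37 C/5% CO2, loaded with calcium dye for 1 h at 37 C, then treated with compounds in DMSO. Fluorescence was recorded kinetically at 1 sec intervals.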

[16] = cAMP Responsive Elements (CRE) small molecule antagonists, cell-based qHTS assay (AID 1963591; active = well fitted inhibition curve with a large enough effect in the signal ratio in the repeat runs, not every such curve was filed as active; the % refers to the signal ratio)
Summary of the method: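 Cells (CRE-bla HEK 293T, DMEM with 10% dialyzed FBS and 25 mM HEPES) are seeded and incubated 18 h. Compounds are added with NKH477 agonist at 0.25 uM final for 3 h, then FRET substrate for 2 h.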

[17] = biological target: Beta-2 adrenergic receptor (Homo sapiens) (UniProt P07550); experiment: Adrenergic beta2 receptor (ADRB2) small molecule antagonists, cell-based qHTS assay (AID 1963592); note: series mostly up to about 92 µM; nearly all actives have a fitted effect of over 50% in size
Chain of Beta-2 adrenergic receptor (Homo sapiens) (P07550 whole entry, looked up): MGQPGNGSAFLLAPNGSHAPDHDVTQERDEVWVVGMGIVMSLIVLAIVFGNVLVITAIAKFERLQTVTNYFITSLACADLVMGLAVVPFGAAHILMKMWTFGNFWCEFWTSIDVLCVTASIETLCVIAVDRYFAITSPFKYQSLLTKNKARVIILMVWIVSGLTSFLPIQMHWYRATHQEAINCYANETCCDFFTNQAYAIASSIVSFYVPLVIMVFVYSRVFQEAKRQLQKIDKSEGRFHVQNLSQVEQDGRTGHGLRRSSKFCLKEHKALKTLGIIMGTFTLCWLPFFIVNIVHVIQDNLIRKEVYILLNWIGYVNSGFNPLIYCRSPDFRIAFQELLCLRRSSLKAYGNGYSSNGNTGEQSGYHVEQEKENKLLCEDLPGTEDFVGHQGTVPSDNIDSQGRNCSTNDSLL
Summary of the method: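 Assay format: CHO-ADRB2 cells, 18-20hr seeding at 37C/5% CO2, then compound plus 1nM isoproterenol agonist mix for 0.5hr RT. Homogeneous time-resolved fluorescence cAMP detection after 1hr, expressed as 665/615 nm ratio.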

[18] = biological target: D(2) dopamine receptor (Homo sapiens) (UniProt P14416); experiment: Dopamine D2 receptor (DRD2) small molecule agonists, cell-based qHTS assay (AID 1963594); note: nearly all actives have a fitted effect of over 35% in size
Chain of D(2) dopamine receptor (Homo sapiens) (P14416 whole entry, looked up): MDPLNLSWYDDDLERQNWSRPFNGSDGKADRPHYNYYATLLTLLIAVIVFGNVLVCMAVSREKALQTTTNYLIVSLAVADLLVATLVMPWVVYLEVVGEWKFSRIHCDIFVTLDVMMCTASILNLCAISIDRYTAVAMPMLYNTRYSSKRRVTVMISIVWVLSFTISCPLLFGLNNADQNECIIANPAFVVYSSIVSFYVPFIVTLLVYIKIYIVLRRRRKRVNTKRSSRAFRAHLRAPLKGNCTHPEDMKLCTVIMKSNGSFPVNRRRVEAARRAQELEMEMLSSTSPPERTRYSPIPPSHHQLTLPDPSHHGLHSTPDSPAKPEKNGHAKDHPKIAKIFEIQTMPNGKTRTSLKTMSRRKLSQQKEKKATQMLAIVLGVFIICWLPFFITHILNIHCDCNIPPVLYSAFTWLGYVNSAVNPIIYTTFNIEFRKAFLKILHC
Summary of the method: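 cAMP accumulation in DRD2-HEK293 cells measured by HTRF after 1 h detection; compounds added 10 min before NKH477 (200nM […]) forskolin-analogue stimulation, 30 min at room temperature, with Ro20-1724 present at 0.1 mM final.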

[19] = biological target: D(2) dopamine receptor (Homo sapiens) (UniProt P14416); experiment: Dopamine D2 receptor (DRD2) small molecule antagonists, cell-based qHTS assay (AID 1963595; active = well fitted inhibition curve with a large enough effect in the signal ratio in the repeat runs, with a control signal flat; the % refers to the signal ratio)
Summary of the method: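 Cells were plated and grown for 24 h at 37 °C. Ro20-1724 (0.1 mM final) went in first, then compound for 10 min. NKH477 (200 nM) with quinpirole (12 nM) followed for 30 min at RT, then HTRF detection reagents for 1 h.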

Measured: Potency

CO[Si](CCCNCCC[Si](OC)(OC)OC)(OC)OC
inactive: [1] | [2] | [3] | [4] | [5] | [6] | [7] | [8] | [9] | [10] | [11] | [12] | [13] | [14] | [15] | [16] | [17] | [18] | [19]

Cc1ccc(-c2ccccc2)cc1
inactive: [1] | [2] | [3] | [4] | [5] | [6] | [7] | [8] | [9] | [10] | [11] | [12] | [13] | [14] | [15] | [16] | [17] | [18] | [19]

CCN(CC)CCN
inactive: [1] | [2] | [3] | [4] | [5] | [6] | [7] | [8] | [9] | [10] | [11] | [12] | [13] | [14] | [15] | [16] | [17] | [18] | [19]

CCCCCCCCC(=O)OCC
inactive: [1] | [2] | [3] | [4] | [5] | [6] | [7] | [8] | [9] | [10] | [11] | [12] | [13] | [14] | [15] | [16] | [17] | [18] | [19]
